Hit rate of the full screen: of about 69,000 compounds, about 8,600 (12%) showed an effect of 50% or more. Shown is part of a subset that was picked to be rich in strong results.
Test system: Plasmodium berghei
Assay: Screen against P. berghei liver stage (PbLuc), transformed with Luciferase, at 10uM
Type: functional, HepG2
Settings: tested at 10 uM

Compound	INHIBITION [%]
O=C(c1ccsc1)N1CCc2c(COCC3CC3)cncc2C1	39.8
O=C(NCC1(C(=O)O)CCC1)c1nnn(-c2ccc(F)cc2)c1C1CC1	20
Cc1cn2c(=O)c(-c3ccnc(N[C@@H](C)CO)n3)cnc2s1	27.8
c1csc(SCC2CN=C(N3CCOCC3)S2)c1 (configuration not stated)	-12.9
CC(C)c1noc(CN2CCN(CCO)CC2)n1	-10.875
COCCN1CCC2(CCC1=O)CN(C1CCOCC1)CCN2C (configuration not stated)	17.8
COc1ccccc1OCc1cc(C(=O)N2C[C@@H](C)O[C@@H](C)C2)n[nH]1	-16
CCN(C(=O)c1cccc2c1OCO2)c1ccc(Br)cn1	2.65
COC(=O)NCC(=O)N1CCC(c2cc3ccccc3[nH]2)CC1	62.9
CCOCc1nn(C)c2c1CN(CCO)CC2	27.6
COCCN1C(=O)CO[C@H]2CN(Cc3cccc(OC)c3F)C[C@@H]21	27.8
COc1ccc(C(=O)CN(C2=NCCCCC2)c2ccccc2)cc1	20.1
CCOCCCn1c(NC(=O)c2scnc2C)nc2ccccc21	69.8
C=c1ccoc1=C1NN=C(CNCCn2cccn2)O1	34.1
COCCC1(C(=O)O)CCCN(Cc2cc3c(cc2Cl)OCO3)C1 (configuration not stated)	58.5
Cc1nc2c(NCC(C)N(C)c3ccccc3)ncnc2o1 (configuration not stated)	67.7
Cc1cccc(CC(=O)N2CCN(c3nccn3C)CC2)c1	-14.7
CCC1CN(CC(=O)NC(C)C)CCO1 (configuration not stated)	-8.22
CCN(c1ccc(C(=O)N2CCC(C(N)=O)CC2)cc1)S(=O)(=O)CC	47.3
Cn1cc(C2CCCN2Cc2cscn2)cn1 (configuration not stated)	42
Cc1nn(C(C)C)c(C)c1NC(=O)Nc1cccnc1N1CCCC1	26.9
O=C([C@@H]1COC[C@H]2CN(C3CCCC3)C[C@H]21)N1CCCCO1	40.5
O=C(COCc1ccco1)Nc1cc(C(F)(F)F)c[nH]c1=O	19.6
Cc1ccc2c(c1)OC(C)CN2C(=O)CCc1cscn1 (configuration not stated)	9.04
CS(=O)(=O)Nc1ccn(Cc2cccc(Cl)c2)n1	22.6
CC(C)c1nc(CN2CCCN(Cc3nccn3C)CC2)no1	-23.8

Compound	INHIBITION [%]
CC(C)n1nc2c(cc1=O)CN(c1ncnc3ccccc13)CC2	94.5
O=C(CCn1cncn1)N1C[C@@H]2CC[C@H]1CN(Cc1cccnc1)C2	14.3
CCN(CC)C(=O)CCn1ncc2c(Cl)cccc21	-4.74
O=c1[nH]c(NCCCO)nc2c1C1(CCCC1)Cc1ccccc1-2	64
COc1cccn(CC(=O)N2CCCC3(CCCO3)CC2)c1=O (configuration not stated)	-2.61
Cc1ccc(C(=O)N2C[C@H]3CCCC(OCc4cccnc4)[C@H]3C2)cn1 (some centres not stated)	27.6
O=C(c1ccco1)N1CCC12CCN(c1ncc(F)cn1)CC2	58
O=C(CN1CCN(c2ccc3nncn3n2)CC1)NC1CCCC1	-0.219
OCC1CCCN1c1cc(NCCc2nccs2)ncn1 (configuration not stated)	-0.71
CC(C)CN1C(=O)C2(CCN(Cc3ccsc3)C2)c2ccccc21 (configuration not stated)	32.2
O=C(CN1CCN(C(=O)c2sccc2C2CC2)CC1)NC1CC1	31.8
CNC(=O)CNCc1c[nH]nc1-c1cc2ccccc2o1	1.51
c1ccc(-c2nnn3c2COC(CNCC2CC2)C3)cc1 (configuration not stated)	42.7
O=C(CC1CC2(CCNCC2)c2ccccc21)NCC1CC1 (configuration not stated)	57.5
O=C1CC2(CCN(CCCO)CC2)CN1Cc1ccc(F)c(F)c1	36.8
COc1cc(C)sc1C(=O)NCCNc1ccccc1	43.1
CCS(=O)(=O)N1C[C@@H](c2cc(O)nc(C)n2)[C@H](c2ccccc2F)C1	3.69
O=S(=O)(NCc1ccccc1Cn1cncn1)N1CCCCCC1	34.7
CC(C)c1nc(-c2cc(C(=O)N3CCN(C)CC3)c3ccccn23)cs1	10.5
O=C(NCC1(O)CCCC1)c1ccc2nsnc2c1	-47
CCO[C@H]1CCN(S(=O)(=O)c2cn(C)cn2)[C@H]1Cc1ccccc1	-55.5
Cc1cc(=O)n2ncnc2n1CC(O)COCc1ccccc1Cl (configuration not stated)	55.4
Cc1cnc(CN(Cc2ccccc2)CC2CCOCC2)cn1	14.2
COc1ccc(C(=O)N2CC[C@@H]3[C@H](CC2)N(C)CCS3(=O)=O)cc1	-14.3
COc1ccc(-n2nnc(C(=O)O)c2-c2ccccn2)cc1	32.2
Cn1cc(NC(=O)C2CC(c3ccccc3)C2)ccc1=O (configuration not stated)	-5.1
